Measurements reported in PubChem BioAssay (NCI).
This is part of a sample that, as a whole, favours compounds with a hit. Of some 79,000 tested, about 15% had one in any assay. The source made the active and inactive calls. Rule as the data show it: active = growth inhibition above about 70%; inactive = the rest.

Experiments:
[1] = NCI Yeast Anticancer Drug Screen. Data for the rad50 strain (AID 155);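 also: 0% = growth of vehicle-only cultures of the same strain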; conditions: S. cerevisiae rad50 strain growth inhibition; at 50.0 µM; hits give high values
Outline: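 Readout: growth inhibition relative to vehicle-treated cultures. Compound exposure was carried out in a genetically defined yeast strain deficient in DNA damage repair.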

[2] = NCI Yeast Anticancer Drug Screen. Data for the mec2-1 strain (AID 157); conditions: S. cerevisiae mec2-1 strain, at 50.0 µM, hits give high values
Outline: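 Yeast mec2-1 mutant treated with compound. Readout: growth inhibition vs vehicle controls.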

[3] = NCI Yeast Anticancer Drug Screen. Data for the sgs1 mgt1 strain (AID 161);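 also: 0% = growth of cultures given vehicle only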; conditions: S. cerevisiae sgs1 mgt1 strain, at 50.0 µM, hits give high values
Outline: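 Genetically altered yeast, compound exposure, growth inhibition relative to vehicle.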

[4] = NCI Yeast Anticancer Drug Screen. Data for the cln2 rad14 strain (AID 165);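 also: 0% = growth equal to vehicle treated cultures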; conditions: S. cerevisiae cln2 rad14 strain, at 50.0 µM, hits give high values
Outline: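 cln2 rad14 yeast strain; compound exposure; growth inhibition read vs vehicle controls.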

[5] = NCI Yeast Anticancer Drug Screen. Data for the bub3 strain (AID 167); conditions: S. cerevisiae bub3 mutant strain, at 50.0 µM, hits give high values
Outline: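 Readout: yeast growth inhibition, expressed relative to vehicle-only wells. The test organism is a mutant strain from a panel with lesions in DNA repair or checkpoint genes.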

[6] = NCI Yeast Anticancer Drug Screen. Data for the mlh1 rad18 strain (AID 175); conditions: S. cerevisiae mlh1 rad18 strain growth inhibition; at 50.0 µM; hits give high values
Outline: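 Yeast w/ defined DNA-repair lesions; compound exposure; growth vs vehicle controls → % inhibition.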

Measured: growth inhibition

CC(=O)Nc1ccc2c(c1)C(P(=O)(OC(C)C)OC(C)C)c1ccccc1-2 (stereo not given)
inactive: [1] 6% | [2] 19.6% | [3] 18.1% | [4] -1.4% | [5] 34.4% | [6] -2.8%

O=C(CCCCc1ccccc1)NO
inactive: [1] 25.4% | [2] 18.8% | [3] 14.4% | [4] 15.8% | [5] -5.5% | [6] 33.5%

CSc1ccc(NC(=O)c2cccc([N+](=O)[O-])c2C(=O)O)cc1
inactive: [1] 5.05% | [2] 8.25% | [3] 13.2% | [4] -6.35% | [5] 15.2% | [6] 1.6%

Nc1ncc2c(n1)SCC2
inactive: [1] -10.3% | [2] -5.8% | [3] -8.25% | [4] -19.7% | [5] -17.6% | [6] -19.6%

CCC1(C#CCN2C(=O)c3ccccc3C2=O)C=CC2(CC1)OCCO2 (stereo not given)
inactive: [1] 10.2% | [2] 18.2% | [3] 26.2% | [4] 0.6% | [5] 2.5% | [6] 48.9%

O=CC(=C\c1cccs1)/C(C=O)=C\c1cccs1
active: [1] 99.3% | [2] 99.5% | [3] 99.5% | [4] 99.1% | [5] 99.4% | [6] 88.5%

Cn1c(=O)c2c(nc(Br)n2CC(=O)c2ccc([N+](=O)[O-])cc2)n(C)c1=O
inactive: [1] 24.8% | [2] 16.1% | [3] 22.1% | [4] 18.9% | [5] 0.55% | [6] 27.4%

C[N+]1(CCC[N+]2(C)CCC3(CCCCC3)CC2)CCOCC1
inactive: [1] 18.6% | [2] -0.05% | [3] 11.2% | [4] -4.8% | [5] -1.55% | [6] 16.8%

C[C@@H](C1CCC2C3C(=CC(=O)[C@@]21C)[C@H](C)[C@]1(CCC(=O)O1)C1OC31)[C@H]1C[C@]2(C)O[C@@](C)(O1)OC2(C)C (stereo not given in full)
inactive: [1] -11.2% | [2] -0.9% | [3] -25.9% | [4] -4.85% | [5] -14.2% | [6] 9.15%

N=C1C=C/[N+](=C\C=CCO)C([O-])=N1
inactive: [1] -18.2% | [2] -20.6% | [3] -35.3% | [4] -2.55% | [5] -43.4% | [6] -3.2%

O=C1CCC2=C3C4CCCC5OC6CC(=O)CCC6=C(C6CCCC(OC2C1)C36)C54 (stereo not given)
inactive: [1] 5.5% | [2] -2.15% | [3] 6.55% | [4] 11.2% | [5] 25.6% | [6] 17.4%

O=C(Nc1ccccc1Cl)Oc1ccc(C(=O)c2ccccc2)cc1
inactive: [1] -0.3% | [2] -13.3% | [3] 30.2% | [4] 19.9% | [5] 16.9% | [6] 13.2%

CCCCCCCCCCNCC(=O)O
inactive: [1] -11.1% | [2] -16.6% | [3] -1.65% | [4] -7.6% | [5] -1.6% | [6] -8.95%

CC(=O)C1OC1c1ccccn1 (stereo not given)
inactive: [1] -5.15% | [2] 3.7% | [3] -9.5% | [4] 55.8% | [5] 3.4% | [6] 3.35%

Cc1cc(C)cc(NC(=O)CCC(=O)C2CCC/C2=N\NC(=O)C(=O)NN)c1 (stereo not given)
inactive: [1] 3.95% | [2] -2.7% | [3] -20.6% | [4] 2.1% | [5] 5.2% | [6] -6.8%

CS(=O)(=O)OCCn1cnc2nc(NC(=O)c3ccccc3)[nH]c(=O)c21
inactive: [1] -13.1% | [2] -20.6% | [3] -12.7% | [4] 0.55% | [5] -19.2% | [6] -24.6%

COc1cc([C@H]2CC(=O)C[C@H](c3cc(OC)c(OC)c(OC)c3)C23C(=O)c2ccccc2C3=O)cc(OC)c1OC
inactive: [1] -3% | [2] 11.9% | [3] -8.7% | [4] 29.5% | [5] 0.45% | [6] 7%

COC(=O)C(Cc1ccccc1)NC(=O)Cn1ccnc1[N+](=O)[O-] (stereo not given)
inactive: [1] 9.65% | [2] -19.6% | [3] 15.2% | [4] 7.7% | [5] -16% | [6] -3.3%

O=C(Nc1ccc(F)c([N+](=O)[O-])c1)Nc1ccccc1C(F)(F)F
inactive: [1] 3.95% | [2] 29.6% | [3] 33.8% | [4] -3.5% | [5] 31.3% | [6] 25.8%

CN(NC1=NCCO1)c1ccc2ccccc2c1
inactive: [1] -46.3% | [2] -22.4% | [3] -15.8% | [4] -23.5% | [5] -21.4% | [6] -46.1%

Cn1c2ccccc2n2c(=O)c(-c3ccc(Cl)cc3)nnc12
inactive: [1] -4.95% | [2] 10.9% | [3] -5.15% | [4] -6.15% | [5] -11.2% | [6] -35.4%

CCN(CC)CCOC(C)=O
inactive: [1] 8.25% | [2] -15.7% | [3] -19.4% | [4] 0.7% | [5] -11.1% | [6] -26.3%

OC1c2ccccc2-c2ccccc21
inactive: [1] 35.6% | [2] 0.95% | [3] -15.4% | [4] -22.3% | [5] 6.8% | [6] 25.2%

CCC1CCN=C(NS(=O)(=O)c2cc(C)c(Cl)cc2S)N1 (stereo not given)
inactive: [1] -29.8% | [2] -5.25% | [3] -25.2% | [4] -18.1% | [5] 4.9% | [6] -33%

CC(NCc1c(O)ccc2c(-c3ccccc3)cc(=O)oc12)C(=O)O (stereo not given)
inactive: [1] -39.4% | [2] -19.1% | [3] -32.6% | [4] 4.35% | [5] -4.95% | [6] -14.8%

CC(=O)c1c[nH]cc1CO
inactive: [1] -1.7% | [2] 7.8% | [3] 8.85% | [4] 11.3% | [5] 11.6% | [6] -7.75%

CCOC(=O)c1cccc(OCC)c1
inactive: [1] 6.95% | [2] 18.1% | [3] -7.65% | [4] -43% | [5] 3.5% | [6] 6.7%

COc1ccc(-c2cc(=O)c3ccc(O)cc3o2)c(OC)c1OC
inactive: [1] -4.7% | [2] -10.4% | [3] -8.35% | [4] 6.65% | [5] -2.65% | [6] -1.75%

CC(=O)N1CC(=O)N2C(=O)/C(=C/c3ccc(Cl)cc3)N=C12
inactive: [1] 2.3% | [2] 1.35% | [3] 11.9% | [4] 3.35% | [5] 9.45% | [6] -42.4%

CCOC(=O)c1cnc(SC)nc1Nc1cccc(Cl)c1Cl
active: [2] 99% | [4] 98.1% | [5] 98.8%
inactive: [1] 1.15% | [3] 35.9% | [6] 25.1%

CC(=O)/C=C/C=C/c1ccco1
inactive: [1] -0.85% | [2] 1.3% | [3] 9.15% | [4] -9.7% | [5] 10.4% | [6] 11.6%

O=C1OC(c2ccccc2)(C2(c3ccccc3)C=C(c3ccccc3)C(=O)O2)C=C1c1ccccc1 (stereo not given)
inactive: [1] 39.2% | [2] -3% | [3] 0.7% | [4] -3.8% | [5] 5.3% | [6] 3.15%

CC(O)C(NC(=O)c1cnc2ccccc2n1)C(=O)O (stereo not given)
inactive: [1] -8.45% | [2] -5.1% | [3] 17.8% | [4] -17.1% | [5] 15.9% | [6] -11.8%

COc1cc2c3c(c1)nc(C)n3C(=O)C(C)S2 (stereo not given)
inactive: [1] -26.8% | [2] -46.9% | [3] -22.9% | [4] 12.3% | [5] 11.3% | [6] -22%

O=C(NCCCOc1ccc(Cl)c(Cl)c1)NCCc1ccc(Cl)c(Cl)c1
inactive: [1] 6.65% | [2] 4.7% | [3] -3.95% | [4] -8.9% | [5] 0.95% | [6] 15.4%

CN(C)S(=O)(=O)c1ccc(NC(=O)OC(C)(c2ccccc2)C2CCCCC2)cc1 (stereo not given)
inactive: [1] 17.4% | [2] 2% | [3] 4.05% | [4] 7.75% | [5] 1.35% | [6] 4%

CC(C)C(NC(=O)OC(C)(C)C)C(=O)O (stereo not given)
inactive: [1] -11.3% | [2] 1.2% | [3] 14.7% | [4] -66.3% | [5] 9.45% | [6] -6.9%

COc1ccc(C)c(C2=CCCCC2)c1
inactive: [1] 4.65% | [2] 3.45% | [3] -9.15% | [4] -6.55% | [5] -2.35% | [6] -15.8%

O=C(O)c1cscn1.O=C(O)c1cscn1.[I][Pt][I]
inactive: [1] 5.75% | [2] 3.55% | [3] 13.9% | [4] -17.1% | [5] 0.9% | [6] 48%

CN(C)c1ccc(C=C2C(=O)OC(C)(C)OC2=O)cc1Br
inactive: [1] 1.55% | [2] -13.8% | [3] -4.1% | [4] 32% | [5] -17.6% | [6] 10.7%
